# Source: PubChem BioAssay AID743255 (National Center for Advancing Translational Sciences (NCATS), 2014)
# Among all 390,000 compounds or so, about 910 (0.23%) were called active. Another 5% or so got no clear call; they are omitted. Calls come from the whole dose curve; as a rule, active = well fitted inhibition curve with a large enough effect; inconclusive = small, poorly fitted or top-dose-only effect; inactive = no such curve, though single readings can be large or run the other way. The sample as a whole holds a higher share of actives than the screen did.
# Target: Ubiquitin carboxyl-terminal hydrolase 1 (Homo sapiens) (UniProt O94782)
# Assay: Inhibitors of USP1/UAF1: Primary Screen; note: nearly all actives have a fitted effect of over 60% in size
# Details: recombinant USP1/UAF1, Ub-Rhodamine cleavage fluorescence; series mostly up to 57.1 µM; activity change, negative = inhibition: at the top concentration
# From the text: Deubiquitinating enzymes (DUBs) are a class of enzymes that can cleave isopeptide bond formed between the C-terminal carboxylate of ubiquitin and a lysine side-chain amino group on the target protein. Among them, ubiquitin specific proteases (USPs) constitute the largest DUB family. Human USPs are emerging as promising targets for pharmacological intervention because of their connection to a number of human diseases, including prostate, colon and breast cancer (1, 2), pediatric acute lymphoblastic leukemia (3), and familial cylindromatosis (4). The advantage of inhibiting USPs lies in the potential specificity of therapeutic intervention that can lead to better efficacy and reduce nonspecific side effects. In a collaboration between the University of Delaware and the NIH Chemical Genomics Center, a high-throughput screen assay was developed to screen for USP1/UAF1 inhibitors. This miniaturized assay has a fluorescent read-out and is used to screen the NIH Molecular Libraries Small Molecule Repository (MLSMR) in order to identify a small molecule that inhibits USP1. NIH Chemical Genomics Center [NCGC] NIH Molecular Libraries Probe Centers Network [MLPCN] MLPCN Grant: DA030552 Assay Submitter (PI): Zhihao Zhuang, University of Delaware 1. Priolo, C., et al. (2006) The isopeptidase USP2a protects human prostate cancer from apoptosis. Cancer Res 66, 8625-8632 2. Popov, N., et al. (2007) The ubiquitin-specific protease USP28 is required for MYC stability. Nat Cell Biol 9, 765-774 3. De Pitta, C., et al. (2005) A leukemia-enriched cDNA microarray platform identifies new transcripts with relevance to the biology of pediatric acute lymphoblastic leukemia. Haematologica 90, 890-898 4. Kovalenko, A., et al. (2003) The tumour suppressor CYLD negatively regulates NF-kappaB signalling by deubiquitination. Nature 424, 801-805
# 3 microliters of reagents (buffer in columns 3 and 4 as negative control and 1nM USP1/UAF1 complex in columns 1, 2, and 5-48) are dispensed into Greiner black solid bottom 1536-well assay plates. Compounds are then transferred via Kalypsys pin tool equipped with 1536-pin array (10nl slotted pins, V&P Scientific, San Diego, CA). Following an incubation step of 15 min at room temperature, 1ul of Ub-Rho substrate (150nM final concentration) is added to initiate the reaction. The plates are immediately centrifuged at 1000 rpm for 15 seconds, and subsequently transferred to a ViewLux high-throughput CCD imager (PerkinElmer) wherein kinetic measurements of fluorescence are acquired using 480 nm excitation/540 nm emission filter set (6 reads every 60 seconds, see Table 1). All reagents are diluted in an assay buffer consisting of 50mM HEPES (pH 7.8), 0.5mM EDTA, 0.1 mg/ml BSA, 1mM TCEP, and 0.01% Tween-20.
# % is set by controls: 0 for no effect and ±100 for the full control effect; potency is the fitted concentration of half-maximal effect.
# Ubiquitin carboxyl-terminal hydrolase 1 (Homo sapiens), sequence (O94782 whole entry, looked up): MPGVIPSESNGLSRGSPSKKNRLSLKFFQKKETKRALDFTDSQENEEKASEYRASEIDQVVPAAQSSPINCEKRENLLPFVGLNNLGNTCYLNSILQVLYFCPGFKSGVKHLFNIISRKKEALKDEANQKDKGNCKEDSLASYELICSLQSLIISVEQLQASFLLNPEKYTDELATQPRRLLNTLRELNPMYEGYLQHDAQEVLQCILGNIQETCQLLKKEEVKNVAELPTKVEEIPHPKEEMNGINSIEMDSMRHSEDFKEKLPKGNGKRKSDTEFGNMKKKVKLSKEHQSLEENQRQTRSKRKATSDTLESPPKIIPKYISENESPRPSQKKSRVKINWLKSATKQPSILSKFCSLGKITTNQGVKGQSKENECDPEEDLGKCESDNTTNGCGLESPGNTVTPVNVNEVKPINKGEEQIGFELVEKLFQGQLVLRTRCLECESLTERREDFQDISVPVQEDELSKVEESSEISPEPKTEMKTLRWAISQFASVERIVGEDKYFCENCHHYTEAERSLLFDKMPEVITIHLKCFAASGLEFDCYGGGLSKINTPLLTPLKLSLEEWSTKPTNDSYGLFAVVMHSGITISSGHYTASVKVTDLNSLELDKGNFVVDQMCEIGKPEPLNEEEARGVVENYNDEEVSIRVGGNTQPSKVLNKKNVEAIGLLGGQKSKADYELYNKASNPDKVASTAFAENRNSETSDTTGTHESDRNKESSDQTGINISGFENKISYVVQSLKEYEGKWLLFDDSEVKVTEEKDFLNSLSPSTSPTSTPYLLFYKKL
SMILES,"activity change, negative = inhibition",Potency
COc1cccc(N2C(=O)NC(=O)/C(=C\c3cn(C)c4ccccc34)C2=O)c1,–,11.2 µM (active)
COC(=O)C1=C(c2ccccc2)C[C@@H]2CC[C@H]1N2C(=O)NCc1ccco1,-13.6% (inactive),–
Cc1ccc(OC(=O)N(C)C[C@@H]2OCc3cnnn3CCCC(=O)N([C@H](C)CO)C[C@@H]2C)cc1,-16.6% (inactive),–
CC(=O)C1(O)CCC2C3CCC4=C(Cl)C(=O)CCC4(C)C3CCC21C (stereo not given),-6.63% (inactive),–
C[N+](C)(C)CCOP(=O)([O-])OC[C@H](O)CO,1.6% (inactive),–
Cc1ncoc1C(=O)NCC1=C(c2cccc3ccccc23)C[C@@H]2CC[C@H]1N2Cc1ccco1,-26.1% (inactive),–
COc1cc(Cn2c(N)c(C(=O)NCc3ccco3)c3nc4ccccc4nc32)cc(OC)c1OC,–,22.4 µM (active)
Cc1c(C(=O)O)cccc1-n1c(C)cc(/C=C2\C(=O)NC(=O)N(c3ccc4c(c3)OCO4)C2=O)c1C,-1.73% (inactive),–
O=C1C2CCN(CC2)C1(CO)CO,-25.6% (inactive),–
COc1cc(C2c3cc4c(cc3C(O)C3COC(=O)C23)OCO4)cc(OC)c1OC (stereo not given),-15.3% (inactive),–
Cc1ccc(-n2c(/C=C/c3cccc(C(F)(F)F)c3)nc3ccccc3c2=O)cc1,-2.31% (inactive),–
COC(=O)C1=C(c2ccc(OCc3ccccc3)cc2)C[C@@H]2CC[C@H]1N2C(=O)NCc1cccc(F)c1,-16.5% (inactive),–
O=C1NC(=O)N(c2ccccc2)C(=O)/C1=C/c1ccc([N+](=O)[O-])s1,–,28.2 µM (active)
CN(C)CC1Oc2ccccc2OC1(O)c1ccccc1 (stereo not given),-24% (inactive),–
Cn1cc(/C=C/c2nc3ccccc3c(=O)n2-c2ccccc2)c2ccccc21,-33.4% (inactive),–
